For 27 molecules, Potency results are on record in PubChem BioAssay (NCATS).

Results filed as inconclusive are left out. Entries that show only a call come without a potency. The source made the active and inactive calls. Calls follow the shape of the dose curve; as a rule, active = well fitted activation curve with a large enough effect; inconclusive = small, poorly fitted or top-dose-only effect; inactive = flat fitted curve, though single readings scatter.
Potency is read from the fitted curve at half-maximal effect.

A short description of the assay: qHTS for Activators of p53 Stress Response Pathway screened against the NCATS CANVASS Library (AID 1347388). The conditions noted are these: p53RE-bla HCT-116, beta-lactamase reporter, 16 h; series mostly up to 46.1 µM. The source says:
Natural products and their derivatives continue to be wellsprings of nascent therapeutic potential. However, many laboratories have limited resources for biological evaluation, leaving their previously isolated or synthesized compounds largely or completely untested. To address this issue, the Canvass library of natural products was assembled (https://tripod.nih.gov/canvass), in collaboration with academic and industry researchers, for quantitative high-throughput screening (qHTS) across a diverse set of cell-based and biochemical assays. The pure (>85% purity by liquid chromatography/mass spectrometry [LC/MS]) Canvass library of 346 natural products were submitted by 45 academic laboratories and companies around the world. We collected pure natural products to circumvent deconvolution and structure elucidation due to time and resource limitations. The library was formatted into 1536-well plates and evaluated in 50 qHTS (in an 11-pnt concentration series) bioassays with broad scope of disease-relevant mechanisms. The resulting data set from 50 different assays was then systematically analyzed to identify overall trends and specific natural products with interesting biological activities. Reported herein are the results of each individual qHTS and their corresponding assay protocol. This assay measures compound activation of the p53 signaling pathway in cells using a beta-lactamase reporter gene. The p53RE-bla HCT-116 cell line (Invitrogen) contains a stably integrated beta-lactamase reporter gene under control of the p53 response elements. The activation of the report gene under culture conditions can be detected by fluorescence intensity. National Center for Advancing Translational Sciences (NCATS), Rockville, MD National Institute of Health (NIH), Bethesda, Maryland
p53-screen protocol: 1. In black-clear bottom 1536-well plate, 5 uL of p53RE-bla HCT-116 cell suspension was dispensed using a Multidrop Combi (Thermo Fisher Scientific) at a final concentration of 4000 cells / well. 2. The assay plates were incubated for 5 hours at 37C, 5% CO2. 3. […] of compounds (in DMSO; columns 5-48), vehicle control DMSO, and positive control were pin transferred into the assay plates using the Kalypsis pin tool (Wako USA) equipped with a 1536-well pin heads. This yields a final CANVASS compound concentration of 0.4 nM - […]. 4. The assay plates were incubated for 16 hours at 37C, 5% CO2. 5. After incubation, 1 uL of CCF4 dye was added per well using the BioRAPTR dispenser 6. The plates were incubated for 2 hours at room temperature. 7. The fluorescence readout was obtained using the EnVision microplate reader (PerkinElmer) equipped with a 405 nm excitation and 460 nm and 530 nm emission filters. The ratio of 460 nm / 530 nm readout was calculated and used for data analysis. 8. To access cellular viability and compound toxicity, 4 uL of CellTiter-Glo was added to the wells using the BioRAPTR dispenser. 9. The assay plates were further incubated for 30 minutes at room temperature. 10. Luminescence signal was obtained using the ViewLux plate reader (PerkinElmer) using the clear emission filter and 1x binning, 2 second exposure settings.
(In general: qHTS replaces the single test concentration by a dilution series.)
On to `CN1C(=O)[C@]23CC4C(C)(C)[C@@]5(C[C@@]41CN2CC[C@@]3(C)O)C(=O)Nc1c5ccc2c1OC=CC(C)(C)O2` (some centres not stated), for which the Potency result was “inactive”.

Take `CNCCc1ccc(O)cc1`: the Potency entry was “inactive”. The same measure for `CN(C)Cc1c[nH]c2ccccc12`: “inactive”; for `COc1ccc(C23Oc4cc(OC)cc(OC)c4[C@](O)([C@H](c4ccccc4)C2C(=O)NCCCCNC(=O)c2ccccc2)[C@@H]3O)cc1` (some centres not stated): “inactive”; for `CC(=O)N[C@H]1CCN2CCC[C@H]12`: “inactive”. Regarding `CO[C@@H](/C=C/CC/C=C/C(=O)O)[C@@H](O)[C@H](C)/C=C(\C)[C@@H](O)[C@H](C)C(=O)CCCC1CC(=O)NC(=O)C1`, the Potency result is “inactive”. The same measure for `CCN1C[C@]2(C)CC[C@@H](O)[C@]34C1[C@H](C[C@H]23)C12CCC(CC14)[C@](O)(CO)[C@H]2O` (some centres not stated): “inactive”; for `CO[C@@H](/C=C/CC/C=C/C(=O)O)[C@@H](O)[C@H](C)[C@@H](O)/C(C)=C/[C@H](C)C(=O)CCCC1CC(=O)NC(=O)C1`: “inactive”; for `CO[C@H](c1ccccc1)[C@H]1NC(=O)C(C)NC(=O)C(C[C@@H](C)CO)N(C)C(=O)[C@@H](C(O)c2cn(C(C)(C)C3CO3)c3ccccc23)NC(=O)C(C(C)C=C(C)C)NC(=O)C(CC(C)C)N(C)C(=O)C(C(C)C)NC1=O` (some centres not stated): “inactive”. The result for `COC(=O)C1=C2Nc3ccccc3[C@@]23CCN2CC(C(C)=O)C1C[C@H]23` (some centres not stated) reads “inactive”. Take `NCCc1ccccc1`: the Potency result was “inactive”.

Consider `COc1ccc2c3c([nH]c2c1)C(C)=NCC3`, for which the Potency was 18.6 µM (active). The same measure for `CCCCC[C@@H]1OC(=O)[C@@H](C)N(C)C(=O)[C@H](CCCCC)OC(=O)C(C)N(C)C(=O)[C@H](CCCCC)OC(=O)[C@@H](C)N(C)C(=O)[C@H](CCCCC)OC(=O)C(C)N(C)C1=O` (some centres not stated): “inactive”; for `CC1=CC(=O)C2=C(C)C[C@H](O)[C@@H]3[C@H](OC(=O)[C@@H]3C)[C@@H]12`: “inactive”. The same measure for `C/C=C1/CN2CC[C@]34C(=Nc5ccccc53)[C@@H]2C[C@@H]1[C@H]4C(=O)OC`: “inactive”. In the case of `COc1ccc2c(c1)[nH]c1c(C)nccc12`, the Potency was 21.5 µM (active).

Consider `CC=C1CN(C=O)[C@H]2C[C@@H]1[C@@H](C(=O)OC)[C@@]13CCOC21Nc1ccccc13` (some centres not stated), for which the Potency entry is “inactive”. The result for `CCC[C@H]1CC[C@H]2[C@H](C)CCC[C@H]2N1` reads “inactive”.

`C[C@]12CC(O)C3[C@@H](CCC4C[C@@H](O)CC[C@@]43CO)[C@@]1(O)CCC2C1=CC(=O)OC1` (some centres not stated): the Potency entry was “inactive”.

`CC1=CC2CC[C@@H]3[C@@H](C)C[C@H](C)[C@@H](C1)N23` (some centres not stated): the Potency entry is “inactive”. The result for `CNCCc1c[nH]c2ccccc12` reads “inactive”; that for `CCN1C[C@]2(C)CC[C@H](O)[C@]34C1C(C[C@H]23)[C@@]12CC[C@H](CC14)[C@](O)(COC(=O)c1ccc(OC)c(OC)c1)[C@H]2O` (some centres not stated), “inactive”; that for `CC[C@@H]1CN2CC[C@@]3(O)C(=Nc4cccc(OC)c43)[C@@H]2C[C@@H]1/C(=C\OC)C(=O)OC`, “inactive”.

As to `c1ccc2c3c([nH]c2c1)CNCC3`, the Potency entry was “inactive”. The result for `CC[N@@+]1([O-])C[C@]2(C)CC[C@@H](O)[C@@]34C5C[C@H]6CC[C@@]5(C(C[C@H]23)C41)[C@H](O)[C@@]6(O)CO` (some centres not stated) reads “inactive”; that for `CCCC[C@@H]1CC[C@H]2CCCC(CCC)N12` (some centres not stated), “inactive”. The same measure for `CNCCc1ccccc1`: “inactive”.
